{
  "source": "PubChem BioAssay AID504374",
  "about": "(National Center for Advancing Translational Sciences (NCATS), 2011)",
  "note": "Screen size: about 1,500 compounds; about 100 (6.7%) were called active. About 7% were inconclusive and are not listed. The call rests on the fitted dose curve; in most records, active means well fitted inhibition curve with a large enough effect; inconclusive means small, poorly fitted or top-dose-only effect, or effect the other way; inactive means flat fitted curve, though single readings scatter. For the sample, actives were picked, then their nearest neighbours and some compounds at random. On the % scale 0 is the no-effect control and ±100 the full control effect; potency means the concentration at half of the fitted maximal effect.",
  "data": [
    {"biological_target": "Runt-related transcription factor 1 (Homo sapiens) + Core-binding factor subunit beta (Homo sapiens) (UniProt Q01196+Q13951)", "sequence (Q01196 whole entry, looked up)": "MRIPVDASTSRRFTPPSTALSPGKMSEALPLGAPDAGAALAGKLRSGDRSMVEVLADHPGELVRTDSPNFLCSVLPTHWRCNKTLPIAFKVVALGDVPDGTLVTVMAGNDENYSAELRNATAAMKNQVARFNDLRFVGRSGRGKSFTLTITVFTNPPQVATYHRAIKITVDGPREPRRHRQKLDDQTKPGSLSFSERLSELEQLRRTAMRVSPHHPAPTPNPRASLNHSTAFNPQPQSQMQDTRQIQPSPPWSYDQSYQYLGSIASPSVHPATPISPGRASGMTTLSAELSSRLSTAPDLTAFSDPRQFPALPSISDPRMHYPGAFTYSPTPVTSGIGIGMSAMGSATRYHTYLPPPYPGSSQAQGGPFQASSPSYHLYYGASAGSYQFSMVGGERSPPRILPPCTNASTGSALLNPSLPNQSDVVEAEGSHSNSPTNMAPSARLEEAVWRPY", "sequence (Q13951 whole entry, looked up)": "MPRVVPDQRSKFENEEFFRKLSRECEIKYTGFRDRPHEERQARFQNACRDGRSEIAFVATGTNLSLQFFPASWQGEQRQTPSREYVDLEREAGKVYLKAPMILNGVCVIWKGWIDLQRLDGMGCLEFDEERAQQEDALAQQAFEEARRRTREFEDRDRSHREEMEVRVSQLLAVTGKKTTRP", "experiment": "qHTS Assay for Compounds Blocking the Interaction Between CBF-beta and RUNX1 for the Treatment of Acute Myeloid Leukemia: Hit Validation; further: nearly all actives have a fitted effect of over 60% in size", "settings": "AlphaScreen CBFb-His/RUNX1-biotin binding; series mostly up to 59.8 µM; activity, negative = inhibition: at the top concentration", "description": "NIH Chemical Genomics Center [NCGC]\nNIH Molecular Libraries Probe Production centers Network [MLPCN]\nAssay Submitter (PI): Paul Liu\nCore Binding Factor (CBF) abnormalities are associated with 20-25% of all acute myeloid leukemias (AML), of which 5-10% are further sub classified as acute myelomonocytic leukemia with eosinophilia, also known as M4Eo in the FAB classification scheme. This subtype of leukemia is usually associated with chromosome 16 inversion (p13:q22). Chromosome 16 inversion results in formation of the fusion oncogene CBFB-MYH11, which encodes the fusion protein CBF-beta-SMMHC.\nIt has been hypothesized that the interference of CBF-beta and RUNX1 binding could have therapeutic implications for patients with CBF mediated leukemias. We developed a CBF-beta and RUNX1 binding assay in AlphaScreenTM format and optimized it for high throughput screening to search for inhibitors. The goal of this project is to screen MLPCN's compound collection (MLSMR) for identifying the inhibitors of the interaction between CBF-beta and RUNX1 proteins as research probes. If these probes work well in the animal models, the ultimate goal of this project is to development a new drug treatment for this disease.\nThis assay can not be used to assess how apparent inhibitors interfere with protein binding, and whether inhibitors specifically bind to either protein. Disruption of this protein-protein interaction, through any mechanism, is the intended target activity.\nThe present data set was run to confirm the activity of hits from the primary screen.\nNCGC Assay Protocol Summary:\nStep, Parameter, Description\n(1) Reagent, 3 uL CBFb-His/RUNX1-biotin mix incubated together for 20 minutes at room temperature (30 nM each)\n(2) Compound or control, 23 nL compound stock solution\n(3) Incubation, 15 minutes at Room temperature\n(4) Reagent, 1 uL 50 ng each of beads (Nickel beads and streptavidin beads)\n(5) Incubation, 90 minutes at Room temperature\n(6) Detection, Excitation=365 nm Emission=440 nm, Envision reader in AlphaScreenTM mode\nKeywords: MLSMR, MLPCN, NIH Roadmap, qHTS, NCGC, Core binding factor, CBF, CBF-beta, Acute myeloid leukemia", "values": [
      {"smiles": "Cc1ccc(NC(=O)CSc2n[nH]c(N)n2)cc1S(=O)(=O)N1CCOCC1", "activity, negative = inhibition": "-1.46% (inactive)"},
      {"smiles": "CCOC(=O)N1CCC(NS(=O)(=O)c2ccccc2)CC1", "activity, negative = inhibition": "-16.1% (inactive)"},
      {"smiles": "CCOc1ccc(Nc2c3ccccc3nc3ccccc23)cc1", "activity, negative = inhibition": "-13% (inactive)"},
      {"smiles": "CN(C)c1nc(-c2ccccn2)nnc1-c1ccccc1", "Potency": "1.41 µM (active)"},
      {"smiles": "CCCC(=O)NC(c1cccs1)c1cc([N+](=O)[O-])c2cccnc2c1O", "note": "(stereo unspecified)", "Potency": "3.98 µM (active)"},
      {"smiles": "c1ccc(-c2nnc(N3CCN(c4ccccc4)CC3)nc2-c2ccccc2)cc1", "activity, negative = inhibition": "-7.28% (inactive)"},
      {"smiles": "CCOc1ccc(NC(=O)CSc2ccc(-c3ccccn3)nn2)cc1", "Potency": "5.01 µM (active)"},
      {"smiles": "COC(=O)c1[nH]c2cc(OC)ccc2c1NC(=O)c1c(F)cccc1F", "activity, negative = inhibition": "3.22% (inactive)"},
      {"smiles": "COC(=O)[C@H](CC(C)C)NC(=O)NCCC1=CCCCC1", "activity, negative = inhibition": "-14.1% (inactive)"},
      {"smiles": "COC(=O)[C@H](C)NC(=O)NCc1ccccc1", "activity, negative = inhibition": "-3.2% (inactive)"},
      {"smiles": "Cc1ccc(C2N=C(N)Nc3nc(=O)c4ccccc4n32)cc1", "note": "(stereo unspecified)", "activity, negative = inhibition": "3.03% (inactive)"},
      {"smiles": "COc1ccccc1CC(=O)Nc1cccc(C(=O)Nc2nccs2)c1", "activity, negative = inhibition": "-6.81% (inactive)"},
      {"smiles": "Clc1ccc(Nc2ccc(Cl)nn2)cc1", "activity, negative = inhibition": "2.4% (inactive)"},
      {"smiles": "Nc1c(C(=O)NCC2CCCO2)sc2nc3c(c(-c4ccco4)c12)CC/C3=C\\c1ccco1", "note": "(stereo unspecified)", "Potency": "12.6 µM (active)"},
      {"smiles": "S=c1[nH]ccn1-c1ccccc1Cl", "activity, negative = inhibition": "-10.1% (inactive)"},
      {"smiles": "COc1ccc(C(=O)NC(=S)Nc2ccc(CN3CCOCC3)cc2)cc1", "activity, negative = inhibition": "-11.1% (inactive)"},
      {"smiles": "Cc1ccc(C[n+]2cc(-c3ccc(Cl)cc3)n3c2CCC3)cc1", "activity, negative = inhibition": "-2.88% (inactive)"},
      {"smiles": "O=C(NC(=S)NNC(=O)c1cnccn1)c1ccc(F)cc1", "Potency": "2 µM (active)"},
      {"smiles": "COc1cccc(C2/C(=C(/O)c3ccccc3)C(=O)C(=O)N2Cc2ccco2)c1", "note": "(stereo unspecified)", "activity, negative = inhibition": "-6.74% (inactive)"},
      {"smiles": "COc1cc(/C=N/n2c(-c3ccccc3)n[nH]c2=S)cc(OC)c1O", "activity, negative = inhibition": "-4.33% (inactive)"},
      {"smiles": "O=C(N/N=C/c1ccccc1[N+](=O)[O-])c1cnccn1", "activity, negative = inhibition": "-5.63% (inactive)"},
      {"smiles": "CC(C)(C)OC(=O)N1CCC[C@H]1c1nnc(SCc2ccccc2)o1", "activity, negative = inhibition": "-4.21% (inactive)"},
      {"smiles": "COc1ccc(/C=N/OC(=O)c2ccc(Cl)cc2)c(Cl)c1OC", "activity, negative = inhibition": "-5.17% (inactive)"},
      {"smiles": "CC(C)(C)OC(=O)N[C@@H](Cc1ccccc1)c1nnc(SCC(N)=O)o1", "activity, negative = inhibition": "-5.88% (inactive)"},
      {"smiles": "Cc1cccnc1NC(=O)c1csnn1", "activity, negative = inhibition": "-0.56% (inactive)"},
      {"smiles": "Cn1c(=O)c2c(Nc3ccc(F)cc3)cc(=O)n(-c3ccccc3)c2n(C)c1=O", "activity, negative = inhibition": "-4.15% (inactive)"},
      {"smiles": "Cc1cccc(C(=O)N/C(=C\\c2ccc(C)o2)C(=O)O)c1", "activity, negative = inhibition": "-12.8% (inactive)"},
      {"smiles": "c1ccc2sc(SCSc3nc4ccccc4s3)nc2c1", "activity, negative = inhibition": "-3.42% (inactive)"},
      {"smiles": "O=C(O)C[C@@H]1C(=O)O[C@@H]2C(COC(=O)c3cc(O)c(O)c(O)c3)O[C@@H](OC(=O)c3cc(O)c(O)c(O)c3)[C@@H](OC(=O)c3cc(O)c(O)c4c3[C@H]1[C@H](O)C(=O)O4)[C@H]2OC(=O)c1cc(O)c(O)c(O)c1", "note": "(stereo partly specified)", "Potency": "0.0316 µM (active)"},
      {"smiles": "Cc1ccc(Cl)cc1NC(=S)NN", "activity, negative = inhibition": "-9.41% (inactive)"},
      {"smiles": "Clc1ccc(-c2ccccc2)nn1", "activity, negative = inhibition": "-1.75% (inactive)"},
      {"smiles": "COc1ccccc1NC(=S)NC1CCCCCCCCCCC1", "activity, negative = inhibition": "-2.75% (inactive)"},
      {"smiles": "O=C(CCCCCCCCCCC(=O)NCc1cccnc1)NCc1cccnc1", "activity, negative = inhibition": "-0.989% (inactive)"},
      {"smiles": "CC(C)(C)NC(=O)NCCc1ccccc1", "activity, negative = inhibition": "-1.62% (inactive)"},
      {"smiles": "NNC(=O)c1ccc(COCC(F)(F)C(F)F)cc1", "activity, negative = inhibition": "-1.86% (inactive)"},
      {"smiles": "CC(=O)C1C(=O)CC(c2ccc(Cl)cc2)CC1=O", "note": "(stereo unspecified)", "activity, negative = inhibition": "-0.716% (inactive)"},
      {"smiles": "CCOC(=O)CSc1nnc(Cn2nnc3ccccc32)n1-c1ccc(F)cc1", "activity, negative = inhibition": "-4.39% (inactive)"},
      {"smiles": "O=C1Nc2ccccc2C1(O)Cc1ccccn1", "note": "(stereo unspecified)", "activity, negative = inhibition": "-2.94% (inactive)"},
      {"smiles": "COC(=O)c1ccc(OC)c(OC)c1Cl", "activity, negative = inhibition": "-1.98% (inactive)"},
      {"smiles": "CC(C)(C)S(=O)(=O)/C(C#N)=C/Nc1ccccn1", "activity, negative = inhibition": "-2.32% (inactive)"},
      {"smiles": "Nc1nc(-c2ccccc2)c(N=Nc2ccccc2Cl)s1", "Potency": "4.34 µM (active)"},
      {"smiles": "CCc1c(C#N)sc(C(N)=O)c1CC", "activity, negative = inhibition": "-3.2% (inactive)"},
      {"smiles": "Cc1cc(O)c(C=O)c2c1C(=O)Oc1c(COC(=O)/C=C/C(=O)O)c(O)c(C(=O)O)c(C)c1O2", "Potency": "11.2 µM (active)"},
      {"smiles": "COCc1cc(=O)n2[nH]c(-c3ccco3)cc2n1", "activity, negative = inhibition": "-12.9% (inactive)"},
      {"smiles": "CCCCNC(=O)Nc1ccccc1CC", "activity, negative = inhibition": "-3.42% (inactive)"},
      {"smiles": "CCCCNC(=O)Nc1ncn[nH]1", "activity, negative = inhibition": "-4.28% (inactive)"},
      {"smiles": "CCCOc1ccc(-c2nc(-c3ccc([N+](=O)[O-])cc3)cs2)cc1", "activity, negative = inhibition": "-3.28% (inactive)"},
      {"smiles": "COC(=O)c1ccc(Cn2cc([N+](=O)[O-])cn2)cc1", "activity, negative = inhibition": "-7.08% (inactive)"},
      {"smiles": "CC(C)(C)N1CCC1C(N)=O", "note": "(stereo unspecified)", "activity, negative = inhibition": "12.6% (inactive)"},
      {"smiles": "CN(CC(O)CN1CCOCC1)S(=O)(=O)O", "note": "(stereo unspecified)", "activity, negative = inhibition": "3.07% (inactive)"},
      {"smiles": "c1ccc(-c2ccc(-c3ccccn3)nn2)nc1", "Potency": "2.82 µM (active)"},
      {"smiles": "NC(Cc1ccc(O)c(O)c1)C(=O)O", "note": "(stereo unspecified)", "Potency": "1.12 µM (active)"},
      {"smiles": "Nc1cccnc1Oc1ccccc1F", "activity, negative = inhibition": "-2.77% (inactive)"},
      {"smiles": "CC(=O)Nc1ccc(S(=O)(=O)Nc2ccc(C(=O)NCC(=O)O)cc2)cc1", "activity, negative = inhibition": "4.22% (inactive)"},
      {"smiles": "O=C(NN1C(=O)CSC1=S)C(=O)NN1C(=O)CSC1=S", "Potency": "8.91 µM (active)"},
      {"smiles": "Cc1ccccc1NC(=S)Nc1ccccn1", "activity, negative = inhibition": "1.57% (inactive)"}
    ]}
  ]
}
